Reference: article PMC4336329 (PLoS ONE, 2015)
The whole screen tested about 310,000 compounds, of which about 14,000 (4.5%) showed an effect of 50% or more. Effects have a minus sign here. Only a selection was taken, and strong results are over-represented in it overall.

Each molecule was assayed against human ether-à-go-go-related gene (hERG) potassium channel (human, UniProt Q12809) (assay: primary screen, population patch clamp on CHO cells stably expressing hERG; higher = less effect of the substance).
Chain of human ether-à-go-go-related gene (hERG) potassium channel (Q12809 whole entry, looked up): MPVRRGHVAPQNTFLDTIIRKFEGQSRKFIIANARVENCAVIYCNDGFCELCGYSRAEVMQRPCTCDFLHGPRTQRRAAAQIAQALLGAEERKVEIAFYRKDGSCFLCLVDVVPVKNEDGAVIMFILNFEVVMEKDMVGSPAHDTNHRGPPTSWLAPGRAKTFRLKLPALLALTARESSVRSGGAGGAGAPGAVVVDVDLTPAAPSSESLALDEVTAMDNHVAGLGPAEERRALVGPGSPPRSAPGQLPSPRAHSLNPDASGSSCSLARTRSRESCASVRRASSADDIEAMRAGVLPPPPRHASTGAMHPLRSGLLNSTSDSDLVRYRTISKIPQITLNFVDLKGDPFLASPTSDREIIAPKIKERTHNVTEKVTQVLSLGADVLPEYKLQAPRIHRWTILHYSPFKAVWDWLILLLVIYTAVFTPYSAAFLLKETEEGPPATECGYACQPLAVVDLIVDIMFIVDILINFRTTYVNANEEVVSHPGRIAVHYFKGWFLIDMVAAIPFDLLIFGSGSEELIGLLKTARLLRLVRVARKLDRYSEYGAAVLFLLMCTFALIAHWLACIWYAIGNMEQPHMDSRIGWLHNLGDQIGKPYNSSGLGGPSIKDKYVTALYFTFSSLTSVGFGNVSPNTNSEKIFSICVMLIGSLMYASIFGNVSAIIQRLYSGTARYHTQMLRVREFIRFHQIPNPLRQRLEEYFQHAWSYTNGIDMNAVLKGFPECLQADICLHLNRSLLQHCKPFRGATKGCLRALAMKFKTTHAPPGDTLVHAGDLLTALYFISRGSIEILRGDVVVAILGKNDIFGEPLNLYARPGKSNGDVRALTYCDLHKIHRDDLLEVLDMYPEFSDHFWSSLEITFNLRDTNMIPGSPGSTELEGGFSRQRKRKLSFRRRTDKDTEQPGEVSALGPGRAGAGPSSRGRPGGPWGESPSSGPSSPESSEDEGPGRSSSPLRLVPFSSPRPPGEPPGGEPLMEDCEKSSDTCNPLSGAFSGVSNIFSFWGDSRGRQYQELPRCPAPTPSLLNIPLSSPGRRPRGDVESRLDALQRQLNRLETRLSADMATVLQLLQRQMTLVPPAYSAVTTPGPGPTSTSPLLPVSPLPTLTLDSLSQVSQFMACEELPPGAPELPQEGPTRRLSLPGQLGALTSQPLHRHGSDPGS
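Also: peak tail current of the secondary pulse compared with the same well before compound.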

Row | Compound | hERG current change (%, negative = inhibition) at 10uM [%]
1 | CC(=O)c1cccc(CN2CCCC(C(=O)c3ccc4c(c3)OCO4)C2)c1 (stereo not drawn) | -64.9
2 | CCOC(=O)c1c(NC(=O)c2cccs2)sc2c1CCCC2 | 15.6
3 | CC(=O)NCCC(=O)Nc1cc(S(=O)(=O)N2CCCCC2)ccc1N1CCCCC1 | -5.37
4 | CN1CCN(c2nc(-c3ccc(C(C)(C)C)cc3)nc3ccccc23)CC1.Cl | -2.05
5 | O=[N+]([O-])c1ccc(N2CCCCC2)cc1N1CCOCC1 | -11.3
6 | COc1ccc(NC(=O)CC(c2ccc(F)cc2)c2ccc(OC(C)C)cc2)cc1 (stereo not drawn) | 3.91
7 | COc1cccc(N2CCN(C(=O)c3cc(-c4ccc(F)cc4)[nH]c3C)CC2)c1 | -68.4
8 | COc1cccc(OC)c1C(=O)Nc1ccc2c(c1)Cc1ccccc1-2 | 15.5
9 | Cc1cc(C(F)(F)F)nn1Cc1ccc(C(=O)NCc2ccco2)o1 | 5.14
10 | COc1cc(OC)cc(-c2nc3ccccc3c(=O)n2OC(=O)c2ccccc2C)c1 | 10.6
11 | COc1ccc2c(Cl)c(-c3nnc(SCC(=O)c4ccccc4)n3C)sc2c1 | 8.28
12 | Cn1c(CCN2CCN(c3ccccn3)CC2)nc2cc(NC(=O)COc3ccccc3)ccc21 | -72.5
13 | Cc1cc(SCC(=O)Nc2c(C)n(C)n(-c3ccccc3)c2=O)nc2ccccc12 | -38.7
14 | Cl.N=c1sccn1CC(=O)Nc1cccc(Oc2ccccc2)c1 | -65.5
15 | O=C(NC(Cc1c[nH]c2ccccc12)C(=O)O)/C(=C\c1ccccc1)NC(=O)c1ccccc1 (stereo not drawn) | 9.54
16 | COCC1CCN(Cc2cn[nH]c2-c2cc(OC)c(OC)c(OC)c2)CC1 | -38.1
17 | COc1ccc(NC(=O)CN2CCN(c3ccccn3)CC2)cc1Cl | -17.4
18 | COc1ccc(C(NC(=O)CN2CCCCCC2)c2ccc(OC)cc2)cc1 | -65.9
19 | O=C(Oc1cc2oc(=O)cc(-c3ccccc3)c2cc1Cl)C1CCCCC1 | 4.05
20 | CCn1cc(C(=O)N2CCN(c3ccccn3)CC2)c(=O)c2cc(S(=O)(=O)N(C)C3CCCCC3)ccc21 | -63.1
21 | O=C1N/C(=C/c2ccc(N3CCOCC3)cc2)C(=O)N1Cc1ccc(F)cc1 | 22.1

Row | Compound | hERG current change (%, negative = inhibition) at 10uM [%]
22 | Brc1cccc(-c2nnc3sc(CNC4CCCC4)cn23)c1 | -16.2
23 | C/C(=N\Nc1ccc(Cl)c(C(=O)O)c1)c1ccccn1 | 5.73
24 | O=C(O)Cc1ccc(NS(=O)(=O)c2ccccc2Cl)cc1 | 24.4
25 | Cc1cccn2c(=O)c(/C=C(\C#N)C(=O)NCc3ccccc3)c(N3CCC(C(N)=O)CC3)nc12 | -29.1
26 | Cc1nc(N2CCN(C(=O)c3ccco3)CC2)c2c3c(sc2n1)CCC3 | -54.8
27 | CCc1cc2c(N3CCN(C)CC3)ncnc2s1.Cl | -29
28 | O=C(NC(=S)Nc1ccc2[nH]c(=O)[nH]c2c1)c1ccccc1[N+](=O)[O-] | -8.83
29 | CN1CCN(c2nc(-c3ccco3)cc(C(F)(F)F)n2)CC1 | -62.8
30 | Cc1ccc(S(=O)(=O)Cc2cc(F)c([N+](=O)[O-])cc2[N+](=O)[O-])cc1 | -14.3
31 | CCOC(=O)COc1ccc([N+](=O)[O-])cc1 | -5.07
32 | O=C(Nc1ccccn1)C(F)(F)C(F)(F)C(F)(F)C(F)(F)C(=O)Nc1ccccn1 | -18
33 | O=C(Cn1cnc2ccccc2c1=O)NCCC(=O)N1CCN(c2ccccc2)CC1 | -7.6
34 | CCOc1ccc(OCCC(=O)OCC(=O)c2c(N)n(C)c(=O)n(C)c2=O)cc1 | -23
35 | Cc1ccc(-c2nn(-c3ccccc3Cl)cc2C(=O)NCC2CCCO2)cc1 (stereo not drawn) | -0.0276
36 | Cc1nnc(SCC(=O)Nc2cccc(Cl)c2)n1CC1CCCO1 (stereo not drawn) | -7.41
37 | COC(=O)c1ccc(CSc2ccc3nnc(-c4ccc(OC)cc4)n3n2)o1 | -44.2
38 | Cc1ccc(S(=O)(=O)Cc2ccc(C(=O)N3CCC(C(N)=O)CC3)o2)cc1 | 30.7
39 | C=CCSc1nc2ccccc2[nH]1 | 25
40 | CC(C)c1nc2sc3c(c2c(=O)[nH]1)CC(C)(C)OC3 | 17.7
41 | Cc1ccc(NC2=C(Cl)C(=O)OC2OC(=O)c2ccc(C)cc2)cc1 (stereo not drawn) | -51.7
42 | Cl.N#Cc1cccc(C(c2nnnn2Cc2ccccc2)N2CCCC2)c1 (stereo not drawn) | -22.7

Row | Compound | hERG current change (%, negative = inhibition) at 10uM [%]
43 | Cc1ccc2nc(SCC(=O)N3CCC(Cc4ccccc4)CC3)nc(=O)n2c1 | -65
44 | Cc1[nH]c2ccccc2c1CCCO | 10.7
45 | CCC(=O)Nc1ccc(OCC2CCCO2)cc1 (stereo not drawn) | 7.08
46 | COc1cc(-c2nc3cccc(C)n3c2NCC2CCCO2)ccc1O (stereo not drawn) | -51.4
47 | O=C(CCS(=O)(=O)Cc1ccccc1)N1CCN(c2ccc([N+](=O)[O-])cc2)CC1 | -81.6
48 | Cc1cc(C)cc(OCC(=O)OCC(=O)c2c(N)n(C)c(=O)n(C)c2=O)c1 | -5.06
49 | CCOC(=O)c1c(NC(=O)C2C3C=CC(C3)C2C(=O)O)sc2c1CC(C)CC2 (stereo not drawn) | 19.6
50 | CCCCOC(=O)NS(=O)(=O)c1sc(CC(C)C)cc1-c1ccc(Cn2c(CC)nc3c(C)cc(C)nc32)cc1 | 5.9
51 | Nc1c(NCCc2ccccc2)c2ccccc2oc1=O | -11.9
52 | CC(=O)Nc1ccc(NC(=O)C(C)OC(=O)C2CC(=O)N(CCc3ccccc3)C2)cc1 (stereo not drawn) | 14.4
53 | Cc1cccc(-c2n[nH]c(=S)n2/N=C/c2ccco2)c1 | 2.87
54 | COc1ccccc1-c1noc(CCC(=O)Nc2ccccc2Cl)n1 | -4.71
55 | O=C(CN(C1CCCCC1)S(=O)(=O)c1ccc(Br)cc1)NCc1ccncc1 | -72.9
56 | Cc1c(C(=O)N(Cc2ccccc2)Cc2cccs2)cnn1-c1ccc(Cl)cc1 | -3.32
57 | COc1ccc(Br)cc1/C=N/NC(=O)CN1CCN(Cc2ccccc2)CC1 | -33.1
58 | COc1ccc(NC(=O)NCCN2CCN(c3ccc(C)cc3)CC2)c(Cl)c1 | -8.96
59 | COc1cc(/C=C(\C#N)c2nc3c(s2)CC(C)CC3)ccc1O (stereo not drawn) | 10.1
60 | Cc1c(CN2CCN(CC(C)(C)C)C(CCO)C2)[nH]c2ccccc12 (stereo not drawn) | 12.2
61 | CCCc1ccc(-c2cc(C(=O)N/N=C/c3ccc([N+](=O)[O-])o3)c3ccccc3n2)cc1 | -1.61
62 | CCCCC(CC)C(=O)Nc1ccccc1C#N (stereo not drawn) | -4.83
63 | Cn1nccc1C(=O)N1CCC(Cc2ccccc2)CC1 | -9.69

Row | Compound | hERG current change (%, negative = inhibition) at 10uM [%]
64 | COc1ccc(OC)c(NC(=O)COC(=O)c2c3c(nc4ccccc24)CCCC3)c1 | 1.03
65 | O=C(CCc1ccccc1)N1CCN(c2ccc(Cl)cc2)CC1 | -35.1
66 | CC1=NNC(=O)C1CCC(=O)N/N=C/C=C/c1ccccc1 (stereo not drawn) | 1.22
67 | FC(F)(F)c1cc(-c2ccc(Cl)cc2)nc(NCc2cccnc2)n1 | 3.07
68 | COc1ccc(NC(=S)N2CCN(Cc3ccccc3)CC2)cc1 | 0.401
69 | CCN1CCc2c(sc3c2c(NCc2ccco2)nc2nnnn23)C1 | -73.6
70 | O=C(O)C(=O)O.c1ccc(CNc2nc(CN3CCOCC3)nc3scc(-c4ccccc4)c23)cc1 | -20.6
71 | N#Cc1ccc(C23CC4(C2)[C@H](CN(Cc2ccc(-c5ccccc5)cc2)[C@@H]4c2ccccc2)C3c2ccc(C(F)(F)F)cc2)cc1 (stereo partly drawn) | 6.84
72 | COc1ccc(NC2=C(NC(C)=O)C(=O)c3ccccc3C2=O)cc1 | 13.5
73 | CCn1cc(C(=O)N2CCCC2)c(=O)c2cc(S(=O)(=O)N3CCC(C)CC3)ccc21 | 6.02
74 | CSc1nc(C)cc(-n2ccc(=O)[nH]c2=O)n1 | -3.54
75 | CCOc1cccc(CN2CCCC(C(=O)c3cccc(C(F)(F)F)c3)C2)c1O (stereo not drawn) | -67.9
76 | O=C(CCN1CCCCO1)N1CCCC(N2CCN(c3ccc(F)cc3)CC2)C1 (stereo not drawn) | -11.2
77 | Cc1ccc(C(=O)Nc2c(C)n(C)n(-c3ccccc3)c2=O)cc1S(=O)(=O)N1CCOCC1 | 0.249
78 | COc1cc(OC)c(-c2nc3cnccc3n2C)cc1OC | 6.5
79 | Cc1c(OCc2ccc([N+](=O)[O-])cc2)ccc2c3c(c(=O)oc12)CCC3 | 0.652
80 | O=C(COc1ccc(Cl)cc1)NCCCNC(=O)c1ccncc1 | -36.1
81 | CCOC(=O)c1cnc2ccc(OC)cc2c1NCCN1CCOCC1 | -48.5
82 | CCCCN(C)C(=O)C1CCN(Cc2cccc(OCc3ccccc3)c2)CC1.O=C(O)C(=O)O | -67.7
83 | O=C(NC1CC1)c1cc(-c2ccc(Br)cc2)nc2ccccc12 | 0.545
84 | Cc1cccc2cc(C(c3nnnn3Cc3ccccc3)N3CCN(c4ccccc4)CC3)c(=O)[nH]c12 (stereo not drawn) | -29.1
